Bioassay records (PubChem BioAssay)
Most compounds without a hit are left out; they make up all but 2.2% or so of the library.
PLCb3 inh = blocks human PLC-beta3 enzyme activity; Purified PLC-beta3, fluorogenic substrate, fluorescence; inhibition, % at 12.2 µM; Q01970; 0.18% of 370,000 active; in the data active = inhibition above about 11%;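 also: 0% = median of compound wells on plate and 100% = full blocker control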
Cardio protect = modulators protecting cardiomyocytes from myocardial damage | H9c2 cardiomyocytes, H2O2 injury protection, ATPLite, 2 h | 0.63% of 360,000 active | protection from H2O2 cell death, % at 20 µM | AID 588492;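 active = compounds giving at least 50% protection of heart cells from peroxide-induced death in the single-dose screen, raw or plate-pattern-corrected value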;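 also: 0% = DMSO wells with peroxide and 100% = DMSO wells without peroxide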
PLCg1 inh = PLC-gamma1 (human) inhibition, primary screen | P19174 | purified PLC-gamma1, fluorogenic substrate, fluorescence | inhibition, % at 12.2 µM | 0.84% of 370,000 active
Target sequence (P19174 whole entry, looked up): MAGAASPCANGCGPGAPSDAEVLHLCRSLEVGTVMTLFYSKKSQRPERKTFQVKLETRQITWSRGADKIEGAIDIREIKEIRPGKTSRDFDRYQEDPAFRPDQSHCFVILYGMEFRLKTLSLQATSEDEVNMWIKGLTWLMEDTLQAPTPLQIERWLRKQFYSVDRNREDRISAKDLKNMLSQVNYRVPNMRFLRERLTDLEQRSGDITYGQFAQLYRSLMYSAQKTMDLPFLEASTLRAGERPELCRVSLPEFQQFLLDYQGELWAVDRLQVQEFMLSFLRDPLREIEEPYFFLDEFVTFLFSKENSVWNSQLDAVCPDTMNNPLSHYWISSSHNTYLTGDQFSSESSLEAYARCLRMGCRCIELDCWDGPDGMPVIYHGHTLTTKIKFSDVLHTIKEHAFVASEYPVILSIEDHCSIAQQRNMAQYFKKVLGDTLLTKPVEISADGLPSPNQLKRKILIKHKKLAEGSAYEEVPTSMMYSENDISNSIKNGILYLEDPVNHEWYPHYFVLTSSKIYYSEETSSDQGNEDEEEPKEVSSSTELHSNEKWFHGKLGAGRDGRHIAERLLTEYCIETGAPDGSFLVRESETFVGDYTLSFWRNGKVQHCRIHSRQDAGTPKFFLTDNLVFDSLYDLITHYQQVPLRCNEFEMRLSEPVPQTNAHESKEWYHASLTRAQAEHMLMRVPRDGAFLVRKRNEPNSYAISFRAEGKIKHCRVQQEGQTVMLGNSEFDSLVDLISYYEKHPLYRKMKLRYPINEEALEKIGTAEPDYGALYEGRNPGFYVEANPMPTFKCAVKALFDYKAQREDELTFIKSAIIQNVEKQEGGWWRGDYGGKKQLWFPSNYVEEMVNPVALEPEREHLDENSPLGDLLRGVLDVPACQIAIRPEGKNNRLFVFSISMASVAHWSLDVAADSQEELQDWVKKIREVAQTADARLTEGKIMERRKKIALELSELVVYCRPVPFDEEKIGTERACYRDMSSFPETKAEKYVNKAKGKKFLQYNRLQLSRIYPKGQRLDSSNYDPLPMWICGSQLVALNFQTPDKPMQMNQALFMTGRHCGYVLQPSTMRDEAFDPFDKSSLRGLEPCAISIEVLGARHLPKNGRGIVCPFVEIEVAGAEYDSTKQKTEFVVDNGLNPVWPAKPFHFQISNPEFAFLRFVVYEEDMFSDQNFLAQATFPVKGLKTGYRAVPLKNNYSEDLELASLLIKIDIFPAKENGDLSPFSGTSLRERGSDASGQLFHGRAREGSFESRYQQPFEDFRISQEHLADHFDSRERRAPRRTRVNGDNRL
FAS-TE inh = blocks the thioesterase domain of human fatty acid synthase; AID 602261; 0.67% of 360,000 active; recombinant FAS-TE, OMFH fluorogenic substrate, fluorescence endpoint; P49327; inhibition, % at 15 µM;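 active = compounds whose normalised, plate-corrected inhibition of enzyme fluorescence in the single-dose primary screen is 50% or more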;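 also: 0% = DMSO with enzyme and 100% = substrate without enzyme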
PLCgamma1 ctr = counter-screen for PLC-beta3 inhibitors: inhibitors of human PLC-gamma1 | shares compounds with PLCg1 inh | purified PLC-gamma1, fluorogenic substrate, fluorescence | inhibition, % at 12.3 µM | 3.1% of 3,300 active | AID 743258
PLCbeta3 conf = human PLC-beta3 inhibition, confirmation; purified PLC-beta3, fluorogenic substrate fluorescence; 1% of 3,300 active; shares compounds with PLCg1 inh; inhibition, % at 12.3 µM; in the data active = inhibition above about 11%
* hit, by the source's call; . = no result given. Rule as the data show it, unless noted: active = inhibition above about 9.5%; inactive = the rest.

SMILES | PLCb3 inh | Cardio protect | PLCg1 inh | FAS-TE inh | PLCgamma1 ctr | PLCbeta3 conf
CC(Oc1ccccc1)C(=O)NNC(=O)c1ccccn1 (stereo unspecified) | 2.9 | 34.9 | 0.5 | -9.7 | . | .
Cc1c(C#N)c(NC(=O)c2cccc(Cl)c2)n(Cc2ccccc2)c1C | 0.7 | -6.0 | 9.9* | 19.3 | 0.2 | 1.2
COc1ccc(CNc2nc3c(c(=O)n(Cc4ccc(Cl)cc4)c(=O)n3C)n2C)cc1 | 2.7 | -6.4 | 10.2* | 25.4 | -0.4 | -6.1
CCC(C)[C@H]1CNCCN1CCc1cc(C(F)(F)F)cc(C(F)(F)F)c1 (stereo partly specified) | 7.2 | -12.0 | 10.8* | -21.0 | -11.4 | -4.2
O=C1N2CCSC2=NC1(NS(=O)(=O)c1ccccc1)C(F)(F)F (stereo unspecified) | 4.6 | 4.7 | 10.2* | -10.0 | 1.6 | 2.2
CCCCN(C(=O)CNC(=O)c1ccco1)C(C(=O)NC1CCCC1)c1ccc(OC)cc1 (stereo unspecified) | -1.0 | -0.8 | 11.7* | -10.1 | -3.1 | -2.4
O=C(O)c1ccc(Cl)cc1NC(=O)C1CCCO1 (stereo unspecified) | 11.9* | -0.9 | 2.4 | -8.7 | -5.9 | -5.6
C#CCN1CC(N(C)CCOC(=O)c2ccc([N+](=O)[O-])cc2)CS1(=O)=O (stereo unspecified) | 4.5 | . | 4.4 | . | . | .
O=C(CCc1cccc(Cl)c1)NC1CCCN(Cc2ccccc2F)C1 (stereo unspecified) | -3.9 | 1.2 | 3.8 | 2.5 | . | .
CC(=O)NCC(=O)OCN1C(=O)c2ccccc2C1=O | 6.0 | 2.0 | 10.4* | -2.9 | -5.0 | 0.0
S=C(NCCCNC(=S)Nc1ccccc1)Nc1ccccc1 | 3.5 | 6.6 | 13.4* | -8.0 | -6.6 | -4.5
COCCNc1nc2c(c(=O)n(Cc3ccc(OC)cc3)c(=O)n2C)n1C | 0.7 | 15.2 | -0.4 | -2.7 | . | .
COc1ccccc1-c1cc(C(F)(F)F)c(C#N)c(=O)[nH]1 | -309.6 | 3.6 | -238.6 | -1.0 | . | .
COc1ccc(CN2C(=NC(=O)C3CCCCC3)SC3CS(=O)(=O)CC32)cc1 (stereo unspecified) | -3.1 | -9.1 | 3.4 | -6.5 | . | .
COc1ccc(C(C)NC(=S)NCc2ccc(F)cc2)cc1OC (stereo unspecified) | -6.7 | -6.7 | 17.4* | -4.1 | 3.1 | 3.4
COC(=O)c1c(C)oc2ccc(N(C(=O)c3ccncc3)S(=O)(=O)c3ccc(C)cc3)cc12 | . | -34.5 | . | 19.8 | . | .
O=C(Cc1ccc(F)cc1)Nc1ccc(F)c([N+](=O)[O-])c1 | 3.6 | -0.1 | 9.8* | 43.7 | -1.6 | 2.2
CC(/C=C/C(=O)c1ccc(C)cc1)=C\c1ccccc1 | 8.0 | -26.2 | 10.4* | 22.6 | -2.4 | -2.5
c1ccc(CSc2nnc(SCc3ccccn3)s2)nc1 | 14.4* | 2.5 | 11.1* | -7.6 | -4.5 | -2.6
COc1ccc(C(=O)NC(=S)Nc2ccc(NC(=O)c3ccco3)cc2)cc1[N+](=O)[O-] | 2.5 | -2.0 | 1.7 | -2.2 | . | .
OC(COc1ccc(OCc2ccccc2)cc1)CN1CCOCC1 (stereo unspecified) | 8.6 | 1.3 | 9.7* | -1.4 | -2.6 | 1.7
O=[N+]([O-])c1ccc(N/N=C/c2cccc(O)c2O)c(S(=O)(=O)N2CCOCC2)c1 | -5.1 | 12.5 | 14.6* | 34.6 | -3.9 | -4.8
Cc1oc(C)c(C(N)=O)c1C(N)=O | 11.0* | 5.3 | 7.1 | -5.1 | -6.3 | -2.9
C=CCN1C(=O)[C@@H](CC(=O)NCc2ccc(OC)c(OC)c2)[C@]2(C(=O)OCC)CCCCC/C=C/12 | -1.7 | . | 1.3 | . | . | .
Cc1ccc(Nc2nnc(SCC(=O)NC3CC3)s2)cc1 | -1.7 | -5.3 | 3.4 | -6.6 | . | .
SMILES | PLCb3 inh | Cardio protect | PLCg1 inh | FAS-TE inh | PLCgamma1 ctr | PLCbeta3 conf
CCCCS(=O)(=O)N1CCCc2nc(-c3ccc(OC)cc3)ccc21 | -34.3 | . | -26.2 | . | . | .
COCc1cc(C)nc(OCC(=O)N/N=C/c2ccccc2O)c1C#N | -7.7 | 27.7 | -3.4 | 4.3 | . | .
FC(F)(F)C1=CC(c2ccc(Cl)cc2)=NCCN1 | 4.2 | -20.8 | 11.4* | 0.1 | 7.4 | 6.2
COC(=O)[C@]12CCCCC=C1N(Cc1ccc(OC)cc1)C(=O)[C@@H]2CC(=O)N1CCN(C(=O)C2CC2)CC1 | 8.8 | . | 11.6* | . | -3.6 | -0.7
O=C(NC1CCCC1)N1CCC(c2nc3ccc(Cl)cc3[nH]2)CC1 | 0.2 | . | -8.1 | . | . | .
Cc1cc(C(=O)NNC(=S)NCc2ccccc2)cs1 | 13.3* | -3.5 | -0.6 | -9.6 | -8.8 | 5.5
CC1(CO)COC2(OC1)C(=O)Nc1ccccc12 (stereo unspecified) | 0.4 | 1.9 | 2.5 | -5.4 | . | .
O=C(CCc1ccc(S(=O)(=O)NCCc2ccccc2)cc1)Nc1ccc2c(c1)OCO2 | -0.6 | -8.9 | 10.2* | 10.8 | -5.8 | -3.8
COc1cc(-c2nnc(-c3cccs3)o2)cc(OC)c1OC | -142.9 | 8.0 | -115.1 | -1.5 | . | .
O=C(CSc1nnc2ccc(-c3cccnc3)nn12)Nc1cccc(F)c1 | -66.2 | 7.2 | -38.6 | -2.9 | . | .
O=[N+]([O-])c1cccc(I)c1 | 0.3 | . | 3.5 | . | . | .
O=C(NCCOC(=O)c1ccc([N+](=O)[O-])cc1)c1cccnc1 | 5.2 | -2.4 | 0.3 | 1.7 | . | .
O=C(c1cccc(S(=O)(=O)N2CCN(c3ccc(F)cc3)CC2)c1)N1CCCC(C(F)(F)F)C1 (stereo unspecified) | -3.9 | -8.9 | 10.3* | 25.4 | 13.7* | 5.2
COC(=O)[C@@]12CCCCC3=C1N(CCC3)C(=O)[C@H]2CC(=O)NCCCN1CCCC1=O | 0.7 | . | -0.6 | . | . | .
Cc1ccc(SCC(=O)NNC(=O)c2ccccc2)c(C)c1 | -2.9 | -9.3 | 0.3 | 1.7 | . | .
COc1ccc(Cl)cc1NC(=O)C/C(C)=N/NC(=O)C(=O)NCc1ccccc1 | -4.9 | -0.6 | -0.8 | -1.8 | . | .
COC(=O)[C@@H]1CCCN1C(=O)[C@@H](NC(=O)OC(C)(C)C)C(C)C | 14.1* | 5.9 | 8.4 | -6.7 | -3.9 | 1.3
COC[C@H]1CCCN1c1ccc2c(c1)O[C@@H](COCc1ccccc1)CN([C@H](C)c1ccccc1)S2(=O)=O | -3.8 | . | 10.2* | 18.1 | -3.4 | -2.1
O=C(CSc1nc2ccc(Nc3nc(N4CCOCC4)nc(N4CCOCC4)n3)cc2s1)N1CCOCC1 | -2.7 | 47.9 | -0.7 | -0.3 | . | .
CCN(CC)c1ccc(NC(=O)CSc2nc3ccccc3c(=O)n2-c2ccc(C)cc2)cc1 | 8.5 | . | 11.8* | . | -6.6 | -3.9
COc1ccc(/C=C(/C#N)S(=O)(=O)c2ccc(C)cc2)cc1 | -0.1 | -6.3 | 0.8 | -3.5 | . | .
CCN(CC)CCNC(=O)c1ccc2c(c1NCCO)C(=O)c1ccccc1C2=O | -9.3 | -13.1 | -0.1 | 19.8 | . | .
O=C(CSc1nnnn1-c1ccccc1)Nc1ccc(Cl)cn1 | 1.1 | 3.1 | 0.9 | -1.1 | . | .
